This passage reports growth results from PubChem BioAssay (NCI).

Among the test systems are HCT-15 colon; HT29 colon; SNB-19 CNS; U251 CNS; PC-3 prostate; SK-MEL-5 melanoma; UACC-62 melanoma; LOX IMVI melanoma; SK-MEL-28 melanoma; SK-MEL-2 melanoma; EKVX NSCLC; SN12C renal; UO-31 renal; TK-10 renal; ACHN renal; A498 renal; CCRF-CEM leukemia; MOLT-4 leukemia; SR leukemia.
Holding throughout (experiment): NCI-60 one-dose screen, 48 h (100 = growth as untreated, 0 = no growth, -100 = all killed)
What all share (settings): 10 µM unless noted

Compounds without any hit were thinned out: in the full panel of roughly 83,000, 20% have a hit.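 Treatment: one concentration, 48 hours, 96-well format. Scoring: percent growth, with anything below 10 considered active.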 Values without a mark were called inactive. The source made the active and inactive calls.

As to `COc1ccc(C2N(c3cc(OC)c(OC)c(OC)c3)C(=O)C2(F)F)cc1F` (stereo not given), the growth with HCT-15 colon was 19.4%; in the experiment on HT29 colon it was 11.2%; in the experiment with SNB-19 CNS, 52.9%; with U251 CNS it was 41.6%; in the experiment on PC-3 prostate it was 35.9%; with SK-MEL-5 melanoma, 8.08% (active). In addition, the growth in the experiment with UACC-62 melanoma was 55.5%; in the experiment with LOX IMVI melanoma, 27.1%; in the experiment on SK-MEL-28 melanoma, 77.2%; with SK-MEL-2 melanoma, 84.6%; in the experiment on EKVX NSCLC, 77.7%; with SN12C renal, 54.9%. Also, the growth in the experiment on UO-31 renal is 53.5%; in the experiment on TK-10 renal, 106%; in the experiment with ACHN renal, 60.8%; in the experiment on A498 renal it was 97.8%; with CCRF-CEM leukemia, 13%; in the experiment with MOLT-4 leukemia, 18.7%. Moreover, the growth in the experiment with SR leukemia is 18.7%.
Turning to `COC(=O)c1cncc(C(=O)Nc2ccc(-n3cnc4ccccc43)cc2)c1`, the growth with HCT-15 colon was 100%; with HT29 colon, 96.5%; in the experiment with SNB-19 CNS it was 99.1%; with U251 CNS it was 91.4%; in the experiment on PC-3 prostate, 92.1%; in the experiment on SK-MEL-5 melanoma, 93.9%. Also, the growth in the experiment with UACC-62 melanoma was 93.4%; in the experiment with LOX IMVI melanoma, 96.4%; in the experiment on SK-MEL-28 melanoma it was 103%; with SK-MEL-2 melanoma it was 105%; with EKVX NSCLC, 100%; in the experiment on SN12C renal it was 101%. For the same compound, the growth with UO-31 renal is 93.8%; in the experiment with TK-10 renal, 96.2%; in the experiment on ACHN renal, 90.4%; in the experiment on A498 renal, 88.3%; in the experiment on CCRF-CEM leukemia, 98%; with MOLT-4 leukemia, 90.2%. In addition, the growth with SR leukemia is 75.4%.
`COc1ccc2[nH]c(=O)c(/C=C/C(=O)c3ccccc3OC)cc2c1`: the growth was 11.3% in the experiment with HCT-15 colon; 7.17% (active) in the experiment with HT29 colon; 17% with SNB-19 CNS; 5.14% (active) in the experiment with U251 CNS; 22.1% in the experiment with PC-3 prostate; 25.2% with SK-MEL-5 melanoma. The growth in the experiment on UACC-62 melanoma was 25.7%; with LOX IMVI melanoma, 10.2%; in the experiment on SK-MEL-28 melanoma it was 50.5%; in the experiment on SK-MEL-2 melanoma, -2.52% (active); in the experiment with EKVX NSCLC, 37.8%; in the experiment on SN12C renal, 8.57% (active). Moreover, the growth with UO-31 renal is 23.6%; with TK-10 renal, 42%; with ACHN renal, 38.8%; in the experiment on A498 renal, 21.7%; in the experiment on CCRF-CEM leukemia, 7.53% (active); in the experiment on MOLT-4 leukemia, 10.9%. Besides, the growth in the experiment on SR leukemia is 2.69% (active).
`CC(=O)c1ccc(NC(=O)CSc2nnc(-c3cc(-c4ccc(Cl)cc4)nc4ccccc34)o2)cc1`: the growth in the experiment on HCT-15 colon is 76.9%; with HT29 colon, 84.3%; in the experiment on SNB-19 CNS, 78%; in the experiment with U251 CNS it was 28.6%; in the experiment with PC-3 prostate it was 79.5%; in the experiment on SK-MEL-5 melanoma, 90.5%. For the same compound, the growth is 95.7% in the experiment with UACC-62 melanoma; 46.1% in the experiment on LOX IMVI melanoma; 107% in the experiment with SK-MEL-28 melanoma; 87.3% in the experiment with SK-MEL-2 melanoma; 97.3% in the experiment on EKVX NSCLC; 37.9% in the experiment with SN12C renal. Besides, the growth in the experiment with UO-31 renal was 86.6%; in the experiment with TK-10 renal, 83.7%; with ACHN renal, 89.8%; in the experiment with A498 renal it was 105%; with CCRF-CEM leukemia it was 60.8%; in the experiment with MOLT-4 leukemia, 66.6%. Further, the growth with SR leukemia was 0.55% (active).
As for `O=C1NN(c2ccccc2)C(c2ccc(Cl)cc2)N2CCC[C@H]12` (stereo not given in full), the growth in the experiment with HCT-15 colon is 92.9%; in the experiment on HT29 colon, 101%; in the experiment on SNB-19 CNS, 94.6%; in the experiment on U251 CNS, 101%; with SK-MEL-5 melanoma, 96.1%; with UACC-62 melanoma, 87.3%. For the same compound, the growth is 87.8% in the experiment with LOX IMVI melanoma; 104% in the experiment with SK-MEL-28 melanoma; 107% in the experiment with SK-MEL-2 melanoma; 94.8% with EKVX NSCLC; 105% in the experiment on SN12C renal; 111% with TK-10 renal. In addition, the growth was 106% with ACHN renal, 107% in the experiment on CCRF-CEM leukemia, 99.5% in the experiment with MOLT-4 leukemia and 111% in the experiment on SR leukemia.
Consider `CC(C)CSc1nc(Nc2ccccc2)c(C#N)c(-c2ccc(F)cc2)n1`, for which the growth was 67.4% in the experiment on HCT-15 colon; 50.7% in the experiment with HT29 colon; 5.61% (active) in the experiment with SNB-19 CNS; -32.5% (active) in the experiment on U251 CNS; 47.7% in the experiment with PC-3 prostate; 80.5% in the experiment on SK-MEL-5 melanoma. The growth is 70.9% in the experiment on UACC-62 melanoma; 4.45% (active) with LOX IMVI melanoma; 84.5% with SK-MEL-28 melanoma; 78.8% with SK-MEL-2 melanoma; 23.2% in the experiment on EKVX NSCLC; -26% (active) in the experiment with SN12C renal. Further, the growth in the experiment with UO-31 renal is -3.98% (active); in the experiment with TK-10 renal it was -22.9% (active); in the experiment with ACHN renal it was -43.2% (active); with A498 renal it was -0.717% (active); in the experiment with CCRF-CEM leukemia, 31.1%; with MOLT-4 leukemia, 65.5%. Moreover, the growth with SR leukemia was -11.1% (active).
As to `Nc1cc(N)c(S(=O)(=O)O)cc1N=Nc1cc([N+](=O)[O-])ccc1O`, the growth in the experiment on HCT-15 colon is 104%; in the experiment with HT29 colon, 102%; with SNB-19 CNS, 98.8%; with U251 CNS, 100%; in the experiment with PC-3 prostate it was 87.1%; in the experiment with SK-MEL-5 melanoma, 105%. Moreover, the growth in the experiment on UACC-62 melanoma was 92.1%; with LOX IMVI melanoma, 93.4%; in the experiment with SK-MEL-28 melanoma it was 102%; with SK-MEL-2 melanoma it was 98.1%; in the experiment with EKVX NSCLC, 103%; in the experiment with SN12C renal, 100%. The growth in the experiment with UO-31 renal is 89.4%; with TK-10 renal it was 102%; in the experiment on ACHN renal it was 109%; in the experiment on A498 renal, 103%; with CCRF-CEM leukemia it was 93.9%; in the experiment with MOLT-4 leukemia, 90.5%. Besides, the growth with SR leukemia was 90.3%.
